According to PubChem BioAssay (NCATS):
Results filed as inconclusive are left out. Entries that show only a call come without a potency. Calls of active or inactive are those of the source. The call rests on the fitted dose curve; in most records, active means well fitted inhibition curve with a large enough effect; inconclusive means small, poorly fitted or top-dose-only effect; inactive means no such curve, though single readings can be large or run the other way.

target: Nuclear receptor ROR-gamma (Homo sapiens) (UniProt P51449); experiment: qHTS assay for small molecule antagonists of the retinoid-related orphan receptor gamma (ROR-gamma) signaling pathway (AID 651802); conditions: ROR-gamma antagonist cell reporter assay; series mostly up to 92.2 µM; further: nearly all actives have a fitted effect of over 60% in size
Text: National Center for Advancing Translational Sciences [NCATS]
NIH Chemical Genomics Center [NCGC]
National Institutes of Environmental Health Sciences [NIEHS]
National Toxicology Program [NTP]
Nuclear steroid hormone receptors are involved in many biological processes including inflammatory responses, cell proliferation, and apoptosis. Environmental factors or compounds disrupting these nuclear receptor pathways and gene expression may promote susceptibility to immunotoxicants and autoimmune diseases. One important group of these expression factors are the retinoid-related orphan receptors. To assess compounds that may interfere with the retinoid-related orphan receptor gamma (ROR-gamma) transcription factor, a cell-based luciferase assay was used.
The CHO cell-based assay utilizes a TET-inducible ROR expression factor and ROR response element-LUC reporter gene. Reporter activity was induced using doxycycline and measured after 16hr incubation. Luminescence was read using Viewlux (PerkinElmer), where a decrease in reporter activity would show a decrease in luminescence.
1,000 cells in 4 uL/well were dispensed into white wall/solid bottom 1536-well plates using a Multidrop Combi (Thermo Scientific) dispenser. Following transfer of 23 nL compound or DMSO vehicle by a pin tool, the plates were treated with 1 ul doxycycline to induce reporter gene activity. After 16hr incubation at 37C and 5% CO2, 5uL one-glo (promega) was added to each plate and following 30 min incubation at room temperature, luminescence was quantified on a ViewLux (PerkinElmer) plate reader.
Potency means the concentration at half of the fitted maximal effect.

Chain of Nuclear receptor ROR-gamma (Homo sapiens) (P51449 whole entry, looked up): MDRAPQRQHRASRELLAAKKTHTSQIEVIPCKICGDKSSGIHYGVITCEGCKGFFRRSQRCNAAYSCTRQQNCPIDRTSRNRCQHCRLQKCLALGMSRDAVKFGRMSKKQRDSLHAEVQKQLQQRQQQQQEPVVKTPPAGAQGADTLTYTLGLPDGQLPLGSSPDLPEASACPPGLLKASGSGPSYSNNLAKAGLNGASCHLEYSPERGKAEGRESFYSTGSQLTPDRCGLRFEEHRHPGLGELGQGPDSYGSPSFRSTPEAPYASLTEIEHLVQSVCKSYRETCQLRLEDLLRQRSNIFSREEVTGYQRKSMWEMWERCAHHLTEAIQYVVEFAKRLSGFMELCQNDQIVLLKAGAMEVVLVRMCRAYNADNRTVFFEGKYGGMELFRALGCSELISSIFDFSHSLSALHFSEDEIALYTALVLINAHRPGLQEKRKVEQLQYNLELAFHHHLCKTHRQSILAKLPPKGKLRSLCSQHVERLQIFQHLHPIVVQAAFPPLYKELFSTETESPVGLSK

Q: CC12CCC(CC1)C(C)(C)O2 was tested. Which Potency did it give?
A: Its Potency is “inactive”.

Q: How did the Potency turn out when CC1(C)[C@@H]2CC[C@@]1(C)C(=O)C2 was run?
A: The Potency was “inactive”.

Q: O=C1O[C@H]([C@@H](O)CO)C(O)=C1O was tested. Which Potency did it give?
A: The Potency was “inactive”.

Q: With NCCNCCNCCN as the molecule, how does the Potency read?
A: Its Potency is “inactive”.

Q: Which Potency does the source give for COc1ccccc1O here?
A: The Potency was “inactive”.

Q: With CCCCOC(=O)c1ccc(O)cc1 as the molecule, how does the Potency read?
A: The Potency was “inactive”.

Q: For NCCNCCNCCNCCN, which Potency is on record?
A: Its Potency is “inactive”.

Q: CCCCCCCCCCCCOS(=O)(=O)O was tested. Which Potency did it give?
A: Its Potency is “inactive”.

Q: With Cc1c(O)cccc1C(=O)N[C@@H](CSc1ccccc1)[C@H](O)CN1C[C@H]2CCCC[C@H]2C[C@H]1C(=O)NC(C)(C)C as the molecule, how does the Potency read?
A: The Potency was 8.41 µM (active).

Q: Cc1cc2nc3c(=O)[nH]c(=O)nc-3n(C[C@H](O)[C@H](O)[C@H](O)CO)c2cc1C was tested. Which Potency did it give?
A: The Potency was “inactive”.

Q: For Cc1cc(CC(=O)O)n(C)c1C(=O)c1ccc(Cl)cc1, which Potency is on record?
A: The Potency was “inactive”.

Q: How did the Potency turn out when [Cl][In]([Cl])[Cl] was run?
A: Its Potency is “inactive”.
